Where a name gives a salt, the structure may show the parent alone.
test system: Saccharomyces cerevisiae BY4741 SeMeCo community; assay: z-score of subpopulation abundance vs DMSO median, subpopulation auxotrophic for HM; higher = larger share of this subpopulation than in DMSO controls; conditions: 10 µM; 24 h; SM minimal medium; subpopulation (auxotrophy): HM
Protocol: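 Fluorescent four-plasmid SeMeCo (self-establishing metabolically cooperating S. cerevisiae BY4741 community; plasmids pH-mRuby2, pL-mWasabi, pU-eCFP, pM-TagRFP657) was grown 24 h in minimal SM medium with each Selleck FDA-approved drug at 10 µM in 384-well plates. Cells were fixed and imaged by high-content confocal microscopy. For each auxotrophic subpopulation (and the prototroph), a z-score gives the deviation from the DMSO vehicle-control population median.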

Compared with Cc1cc(C)nc(NS(=O)(=O)c2ccc(N)cc2)n1 [Sulfamethazine Sodium Salt], Cc1cc(NS(=O)(=O)c2ccc(N)cc2)nc(C)n1 [sulfaisodimidine] is higher in “z-score of subpopulation abundance” value: -0.79 for the first, 0.38 for the second.

Compared with Cc1onc(-c2c(F)cccc2Cl)c1C(=O)N[C@@H]1C(=O)N2[C@@H]1SC(C)(C)[C@@H]2C(=O)O [Flucloxacillin sodium], Cc1onc(-c2ccccc2)c1C(=O)N[C@@H]1C(=O)N2[C@@H]1SC(C)(C)[C@@H]2C(=O)O [Oxacillin sodium monohydrate] is lower in “z-score of subpopulation abundance” value: 0.12 for the first, -0.14 for the second.

Compared with O=C1CC2(CCCC2)CC(=O)N1CCCCN1CCN(c2ncccn2)CC1 [Buspirone HCl], OCCOCCN1CCN(C2=Nc3ccccc3Sc3ccccc32)CC1 [Quetiapine Fumarate] is higher in “z-score of subpopulation abundance” value: -0.83 for the first, 0.13 for the second.

Going from CO/N=C(\C(=O)N[C@@H]1C(=O)N2C(C(=O)O)=C(CSC(=O)c3ccco3)CS[C@H]12)c1csc(N)n1 [Ceftiofur HCl] to CC(=O)OCC1=C(C(=O)O)N2C(=O)[C@@H](NC(=O)CSc3ccncc3)[C@H]2SC1 [Cephapirin Benzathine], the “z-score of subpopulation abundance” value rises from 0.46 to 0.66.

Compared with CN1C(C(=O)Nc2ccccn2)=C(O)c2sc(Cl)cc2S1(=O)=O [Lornoxicam], CN[C@H]1CC[C@@H](c2ccc(Cl)c(Cl)c2)c2ccccc21 [Sertraline HCl] is lower in “z-score of subpopulation abundance” value: -0.77 for the first, -0.87 for the second.

Compared with NCCc1ccc(O)c(O)c1 [Dopamine HCl], CCCCCCCCN=C(N)NC(N)=NCc1ccc(Cl)c(Cl)c1 [Olanexidine Hydrochloride semihydrate] is higher in “z-score of subpopulation abundance” value: -0.38 for the first, 13.8 for the second.

Going from COc1ccc2c3c1O[C@H]1C[C@@H](O)C=C[C@@]31CCN(C)C2 [Galanthamine HBr] to CCN1CCCC1CNC(=O)c1cc(S(N)(=O)=O)ccc1OC (stereo not given) [Sulpiride], the “z-score of subpopulation abundance” value falls from 0.96 to -0.46.

Going from CCOC(=O)c1ccc(N)cc1 [Benzocaine] to CCOc1ccc2nc3cc(N)ccc3c(N)c2c1 [Ethacridine lactate monohydrate], the “z-score of subpopulation abundance” value rises from 0.67 to 5.32.

Going from C[C@@H](O)[C@H]1C(=O)N2C(C(=O)O)=C(S[C@@H]3CN[C@H](CNS(N)(=O)=O)C3)[C@H](C)[C@H]12 [Doripenem Hydrate] to CC1(C)S[C@@H]2[C@H](NC(=O)[C@H](N)c3ccccc3)C(=O)N2[C@H]1C(=O)O [Ampicillin sodium], the “z-score of subpopulation abundance” value rises from -0.76 to -0.71.

Going from CC(C)[N+]1(C)[C@@H]2CC[C@H]1C[C@@H](OC(=O)C(CO)c1ccccc1)C2 (stereo not given in full) [Ipratropium Bromide] to COc1ccccc1OCC(O)CN1CCN(CC(=O)Nc2c(C)cccc2C)CC1 (stereo not given) [Ranolazine], the “z-score of subpopulation abundance” value rises from -0.34 to 0.37.

Going from CCCCCCCCN=c1ccn(CCCCCCCCCCn2ccc(=NCCCCCCCC)cc2)cc1 [Octenidine Dihydrochloride] to CCCCCCCCCC(=O)N[C@@H](Cc1c[nH]c2ccccc12)C(=O)N[C@H](CC(N)=O)C(=O)N[C@@H](CC(=O)O)C(=O)N[C@@H]1C(=O)NCC(=O)N[C@@H](CCCN)C(=O)N[C@@H](CC(=O)O)C(=O)N[C@H](C)C(=O)N[C@@H](CC(=O)O)C(=O)NCC(=O)N[C@H](CO)C(=O)N[C@@H]([C@H](C)CC(=O)O)C(=O)N[C@@H](CC(=O)c2ccccc2N)C(=O)O[C@@H]1C [Daptomycin], the “z-score of subpopulation abundance” value falls from 6.33 to 1.93.

Going from CCCNC(C)C(=O)Nc1ccccc1C (stereo not given) [Prilocaine] to CCCSc1ccc2[nH]c(NC(=O)OC)nc2c1 [Albendazole], the “z-score of subpopulation abundance” value rises from 0.09 to 0.37.

Going from CS(=O)(=O)Nc1ccc([N+](=O)[O-])cc1Oc1ccccc1 [Nimesulide] to NC(=O)N1c2ccccc2CC(=O)c2ccccc21 [Oxcarbazepine], the “z-score of subpopulation abundance” value falls from 0.64 to 0.

Going from Cc1ncc([N+](=O)[O-])n1C [Dimetridazole] to CCOc1cc(N)c([N+](=O)[O-])cc1C(=O)NC1CCN(CC2CC=CCC2)CC1 (stereo not given) [Cinitapride Hydrogen Tartrate], the “z-score of subpopulation abundance” value rises from -0.42 to 0.24.

First: CN(C)CCC[C@@]1(c2ccc(F)cc2)OCc2cc(C#N)ccc21 [Escitalopram Oxalate]
Second: N#Cc1ccc(Oc2ccc3c(c2)COB3O)cc1 [Crisaborole (AN2728)]
The “z-score of subpopulation abundance” value of the first is lower: -0.98 for the first, 0.93 for the second.

Compared with CN[C@H]1C(=O)N[C@@H]2Cc3ccc(cc3)Oc3cc4cc(c3O[C@@H]3O[C@H](C(=O)O)[C@@H](O)[C@H](O)[C@H]3NC(=O)CCCCCCCCC(C)C)Oc3ccc(cc3Cl)[C@@H](O)[C@@H]3NC(=O)[C@H](NC(=O)[C@@H]4NC(=O)[C@@H](NC2=O)c2cc(cc(O)c2Cl)Oc2cc1ccc2O)c1ccc(O)c(c1)-c1c(O[C@H]2O[C@H](CO)[C@@H](O)[C@H](O)[C@@H]2O)cc(O)cc1[C@@H](C(=O)NCCCN(C)C)NC3=O [Dalbavancin], CNS(=O)(=O)CCc1ccc2[nH]cc(C3CCN(C)CC3)c2c1 [Naratriptan HCl] is higher in “z-score of subpopulation abundance” value: -1.02 for the first, -0.44 for the second.

Going from O=C(c1ccccc1)c1ccc2n1CCC2C(=O)O (stereo not given) [Ketorolac tromethamine salt] to NC(=O)c1cn(Cc2c(F)cccc2F)nn1 [Rufinamide], the “z-score of subpopulation abundance” value rises from -0.41 to 0.75.

First: O=c1[nH]c(=O)n([C@H]2C[C@H](O)[C@@H](CO)O2)cc1/C=C/Br [Brivudine]
Second: O=c1ccn(C2CC(O)C(CO)O2)c(=O)[nH]1 (stereo not given) [2-deoxyuridine]
The “z-score of subpopulation abundance” value of the first is lower: -0.22 for the first, 0.04 for the second.

Compared with C[C@]12CCC3=C4CCC(=O)C=C4CC[C@H]3[C@@H]1CC[C@@]2(O)CC#N [Dienogest], CCc1c(C)[nH]c2c1C(=O)C(CN1CCOCC1)CC2 (stereo not given) [Molindone hydrochloride] is lower in “z-score of subpopulation abundance” value: -0.11 for the first, -0.54 for the second.

Going from CCC1(C)CC(=O)NC1=O (stereo not given) [Ethosuximide] to O=C([O-])CC(O)(CC(=O)[O-])C(=O)[O-].O=C([O-])CC(O)(CC(=O)[O-])C(=O)[O-].[Bi+3].[K+].[K+].[K+].[K+].[K+] [Bismuth Subcitrate Potassium], the “z-score of subpopulation abundance” value falls from -0.5 to -1.66.

From the supplement of paper PMC8975748
